Drawing on PubChem BioAssay (NCATS), this text covers Potency for 17 compounds.

Records with an inconclusive call do not appear. Activity calls are given as the source filed them. Calls follow the shape of the dose curve; as a rule, active = well fitted curve in the direction sought with a large enough effect; inconclusive = small, poorly fitted or top-dose-only effect, or another doubt; inactive = no such curve, though single readings can be large; an effect the other way counts as inactive or inconclusive.

Test [1] can be described thus: Primary qHTS for inhibitors of nuclear receptor binding SET domain protein 2 (NSD2) in an isogenic RCH-ACV NSD2 p.E1099K mutant (9B) (AID 1645876). On the technique in general: In qHTS, concentration-response curves come from the screen itself.
A short description of test [2]: Primary qHTS for inhibitors of nuclear receptor binding SET domain protein 2 (NSD2) in an RCH-ACV wild type WT cells (2C) (AID 1645877).
Also: nearly all actives have a fitted effect of over 70% in size.
Potency is read from the fitted curve at half-maximal effect.

In the case of `CCCCOC(=O)CCCCCCCCC(=O)OCCCC`, the Potency result in test [1] and in test [2] was “inactive” each time.

Consider `CC(C)(C)c1ccc(C(=O)CCCCl)cc1`, for which the Potency entry in test [1] and in test [2] was “inactive” throughout.

As for `CC(=O)N(CC(=O)N(C)C)c1ccccc1`, the Potency entry in test [1] and in test [2] was “inactive” in each case.

Take `CN1C(=O)c2ccccc2C1=O`: the Potency entry in test [1] and in test [2] was “inactive” each time.

As for `O=C(O)Cn1c(=O)n(Cc2ccc(Br)cc2F)c(=O)c2ccc(Cl)cc21`, the Potency result in test [1] and in test [2] was “inactive” in each case.

On to `CCN1CCCC1CN` (centres undefined), for which the Potency result in test [1] and in test [2] was “inactive” in each case.

For `CCCCCCCCCCCCCC[N+](C)(C)C`, the Potency in test [1] is 0.237 µM (active); in test [2], 0.266 µM (active).

Regarding `CC(=O)Nc1ccc(S(=O)(=O)Nc2cc(C)on2)cc1`, the Potency entry in test [1] and in test [2] was “inactive” throughout.

Turning to `Cc1ccc(C(C)OC(=O)C2(C)CCC(C(=O)O)C2(C)C)cc1` (centres undefined), the Potency result in test [1] and in test [2] was “inactive” each time.

On to `CCCCC(CC)CNC(=O)CC(C)OC(=O)CCC(=O)O` (centres undefined), for which the Potency result in test [1] and in test [2] was “inactive” in each case.

Regarding `N#CC1(c2ccc(F)cc2)CCC(=O)CC1`, the Potency entry in test [1] and in test [2] was “inactive” throughout.

In the case of `CC(=O)c1ccc(O)c(C(N)=O)c1`, the Potency entry in test [1] and in test [2] was “inactive” in each case.

As to `O=c1[nH]c2ccccc2c(=O)n1CCCl`, the Potency result in test [1] and in test [2] was “inactive” in each case.

Consider `C/C=C(/C(=C/C)c1ccc(OC(C)=O)cc1)c1ccc(OC(C)=O)cc1`, for which the Potency in test [1] is 5.31 µM (active); in test [2], 3.76 µM (active).

Turning to `CC(C)(C)CC(=O)OCC(=O)[C@@]1(O)CC[C@H]2[C@@H]3CCC4=CC(=O)C=C[C@]4(C)[C@H]3[C@@H](O)C[C@@]21C`, the Potency in test [1] was 21.1 µM (active); in test [2], 0.0531 µM (active).

`O=C(Nc1ccc(Cl)cc1)Nc1ccc(Cl)c(C(F)(F)F)c1`: the values for the Potency in test [1] and in test [2] were 4.22 µM (active) and 2.99 µM (active), respectively.

As to `COc1ccc2c(c1)CCCC2=O`, the Potency result in test [1] and in test [2] was “inactive” throughout.
